Measurements as given in ChEMBL document CHEMBL1157539, “Thousands of chemical starting points for antimalarial lead identification” (Nature, 2010).

What was measured:
Assay type in all cases: functional
Plasmodium falciparum [1] = test: GSK_TCMDC: Inhibition of Plasmodium falciparum 3D7 in whole red blood cells, using parasite LDH activity as an index of growth. Test compounds present at 2uM
Plasmodium falciparum [2] = test: GSK_TCMDC: Inhibition of Plasmodium falciparum Dd2 in whole red blood cells, using parasite LDH activity as an index of growth. Test compounds present at 2uM
HepG2 = test: GSK_TCMDC: Percent inhibition of human HepG2 cell line. Test compounds present at 10uM.

Row | SMILES | Inhibition (Plasmodium falciparum [1]) [%] | Inhibition (Plasmodium falciparum [2]) [%] | Inhibition (HepG2) [%]
1 | COc1cc(C(C)C)ccc1N1CCN(CCCCNC(=O)c2ccc(NC(=O)c3ccc(Cl)cc3)cc2)CC1 | 98 | 81 | 25
2 | CS(=O)(=O)c1cccc(-c2cnc3[nH]cc(-c4cccc(CCN)c4)c3c2)c1.O=C(O)C(F)(F)F | 99 | 74 | 0
3 | Cc1cc(C2CCN(CCCCNC(=O)c3ccc(-c4ccc(C(F)(F)F)cc4)cc3)CC2)c(C)cc1OCCO | 99 | 3 | 31
4 | CC(C)=CC1C(C(=O)n2c(=N)[nH]c3ccccc32)C1(C)C (stereo not given) | 99 | 3 | 16
5 | CCOc1cc(C(=O)Nc2ccc3nc(N4CCCCC4)cc(C)c3c2)cc(OCC)c1OCC | 100 | 2 | 26
